From PubChem BioAssay
Calls of active or inactive are those of the source.

Columns and labels:
[1] = compound effects on lung adenocarcinoma cell viability – A549, calcein-AM fluorescence, 48 h, basal, profiling panel (AID 1162); settings: higher = more signal
[2] = compound effects on differentiated 3T3-L1 adipocyte viability – cell-based, 3T3-L1 adipocytes, calcein-AM fluorescence, 48 h, basal, profiling panel (AID 1163); settings: 3T3-L1 adipocytes viability, higher = more signal
[3] = compound effects on hepatocellular carcinoma cell viability – HepG2, calcein-AM fluorescence, 48 h, basal, profiling panel (AID 1164); settings: higher = more signal
[4] = compound effects on multiple myeloma cell viability – MM1S, calcein-AM fluorescence, 48 h, basal, profiling panel (AID 1165); settings: higher = more signal;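 also: viability of MM1S multiple myeloma cells under basal unstimulated conditions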
[5] = calcein-AM signal in unstimulated myeloma cells – cell-based, calcein-AM fluorescence, 48 h, PK04 Diversity Set, profiling panel (AID 1166); settings: RPMI8226 myeloma viability, higher = more signal;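 also: cells grown under basal conditions without added stimulus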
[6] = JC-1 mitochondrial signal, unstimulated HepG2 cells – cell-based, JC-1 fluorescence, 24 h, 100 nL compound, profiling panel (AID 1167); settings: HepG2 mitochondrial potential, higher = more signal
[7] = JC-1 mitochondrial signal, unstimulated adipocytes – cell-based, JC-1 fluorescence, 3T3-L1 adipocytes, 24 h, 100 nL compound, profiling panel (AID 1168); settings: JC-1 mitochondrial fluorescence, higher = more signal, called active from +8 up or from −8 down
[8] = JC-1 mitochondrial signal, unstimulated myeloma cells – cell-based, JC-1 fluorescence, RPMI8226, 24 h, 100 nL compound, profiling panel (AID 1169); settings: JC-1 mitochondrial potential fluorescence, higher = more signal
[9] = JC-1 mitochondrial signal, unstimulated MM1S myeloma – cell-based, JC-1 fluorescence, 24 h, 100 nL compound, profiling panel (AID 1170); settings: MM1S mitochondrial potential, higher = more signal
[10] = resazurin metabolic signal in A549 cells – cell-based, resazurin fluorescence, 24 h, PK04 Diversity Set, profiling panel (AID 1171); settings: A549 viability, higher = more signal, called active from +8 up or from −8 down
Also: test concentration not given here.

Structure (SMILES)	z-score [1]	z-score [2]	z-score [3]	z-score [4]	z-score [5]	z-score [6]	z-score [7]	z-score [8]	z-score [9]	z-score [10]
CO[C@@H]1C=CCC(=O)N[C@@H](C)C(=O)OC[C@@H](OC)[C@H](C)CCCC(=O)OC[C@H]1C	0.942	-0.226	-0.0306	0.188	-0.0539	-0.0819	0.225 (inactive)	0.236	-0.392	0.471 (inactive)
COC(=O)[C@H](C)NC(=O)CCC1CC(OC(=O)NCc2ccc3c(c2)OCO3)CC2(CCCC(COC(=O)NCCc3ccccc3OC)O2)O1 (stereo not given in full)	-0.949	-0.976	-2.36	-3.53	-1.56	-1.34	0.354 (inactive)	-0.241	-0.735	0.389 (inactive)
O=C1CCCC=C1C(O)CCCCBr (stereo not given)	-1.75	0.593	-4.6	-3.52	-3.71	-0.504	0.482 (inactive)	-0.967	-3.04	-2.06 (inactive)
CCCCC#C[C@@H]1C=C[C@H](Oc2cc(OC)c(OC)c(OC)c2)[C@@H](COC(=O)OCC)O1	1.75	-0.931	0.928	-2.65	-1.86	-0.163	0.841 (inactive)	0.23	-0.254	-0.108 (inactive)
CO[C@H]1COC(=O)[C@@H](C)COC(=O)[C@H](COCc2ccccc2)NC(=O)CC=C[C@H]1C	0.362	0.293	0.298	0.555	0.34	1.36	-0.213 (inactive)	0.529	2.5	0.266 (inactive)
CC(CCC(=O)OC[C@H]1O[C@H](C#Cc2ccccc2)C=C[C@@H]1Oc1ccc(C)cc1)=NO[C@H](C)c1cn([C@H](CO)Cc2ccccc2)nn1	0.122	-0.643	-0.34	-3.06	-3.97	0.0151	-1.08 (inactive)	-0.712	-0.547	0.804 (inactive)
CO[C@@H]1COC(=O)[C@@H]2CCCN2C(=O)[C@@H](C)COC(=O)CC=C[C@H]1C	-1.06	-0.11	-0.321	0.0099	-0.748	-0.2	-1.49 (inactive)	-0.0504	-0.684	0.948 (inactive)
Cc1ccc(S(=O)(=O)N[C@H]2COC(=O)CC=C[C@@H](C)COC(=O)CC=C[C@@H]2C)cc1	0.409	-0.203	0.0995	0.0438	0.219	0.247	-0.393 (inactive)	-0.0798	-0.197	0.258 (inactive)
CO[C@H](C1CCCCC1)[C@H](C)C=CCC(=O)OCCCc1ccccc1	0.19	-0.518	-0.0782	-0.237	0.182	0.639	-0.249 (inactive)	0.773	-0.199	0.301 (inactive)
CC(C)=CCCC(C)=CCON=C1C[C@@H](O)[C@@H](O)[C@@H]2[C@@H]3C(=O)N(C(C)(C)C)C(=O)[C@@H]3CC[C@@H]12	0.0392	0.523	0.121	-1.09	-0.562	-0.279	-0.365 (inactive)	-0.231	0.947	-1.03 (inactive)
CO[C@@H]1COC(=O)[C@@H](C)NC(=O)CC=C[C@@H](C)[C@H](NS(=O)(=O)c2ccc(C)cc2)COC(=O)[C@H](C)NC(=O)CC=C[C@H]1C	0.458	0.177	0.196	-0.0848	-0.036	-0.125	-0.172 (inactive)	0.51	0.468	1.33 (inactive)
CCCNC(=O)OC[C@H]1O[C@H](CCON=C(C)CCC(=O)OC[C@H]2O[C@H](c3ccccc3)C=C[C@@H]2Oc2ccc(OC)cc2)C=C[C@@H]1Oc1ccc(OC)cc1	0.415	0.354	-0.208	-1.31	-0.303	1.26	0.000229 (inactive)	0.625	0.33	0.748 (inactive)
C=CC1=C[C@H](O)[C@@H]2O[C@@H]2C12OCCCO2	-0.375	-0.564	-0.0684	-0.705	0.265	-0.977	-0.729 (inactive)	-0.371	-0.361	0.0527 (inactive)
CC(C)CON=C1C[C@@H](O)[C@@H](O)[C@@H]2[C@@H]3C(=O)N(c4cccc(Oc5ccccc5)c4)C(=O)[C@@H]3CC[C@@H]12	1.52	0.797	0.626	-0.779	0.0135	0.291	0.411 (inactive)	0.615	-1.78	-0.908 (inactive)
CCOC(=O)[C@H](CC(C)C)NC(=O)CCC1CC(OC(=O)NCc2cccc3ccccc23)CC2(CCCC(COC(=O)NCc3cccc(C(F)(F)F)c3)O2)O1 (stereo not given in full)	-0.442	-0.302	0.8	0.484	0.38	0.936	0.346 (inactive)	0.0118	-0.851	-0.75 (inactive)
CC(CCN1CCc2nc(-c3ccccc3)c(-c3ccccc3)cc2C1)=NOC[C@@H](O)COCc1ccco1	1.53	-0.0838	2.01	-0.293	0.465	1.65	-0.278 (inactive)	1.09	-0.174	-0.684 (inactive)
CC(C)(C)N1C(=O)[C@H]2[C@H]3[C@H](O)[C@H](O)CC(=NOCc4ccccc4)[C@H]3CC[C@H]2C1=O	0.156	-0.503	-1.11	0.166	-0.946	-0.736	0.536 (inactive)	-0.492	0.0361	0.727 (inactive)
CC(C)[C@@H](OCc1ccccc1)[C@H](C)C=NOC[C@@H](O)COCc1ccco1	-0.695	0.0863	-0.893	-1.05	-1.09	-1.83	-1.25 (inactive)	-0.298	-0.368	-0.185 (inactive)
CC(C)(C)N1C(=O)[C@H]2[C@H]3[C@H](O)[C@H](O)CC(=O)[C@@H]3CC[C@H]2C1=O	-0.743	0.436	0.178	-0.102	-0.052	-0.323	-0.715 (inactive)	0.967	0.419	0.756 (inactive)
CC(C)CON=C1C[C@@H](O)[C@@H](O)[C@@H]2[C@@H]3C(=O)N(c4ccc(F)cc4F)C(=O)[C@@H]3CC[C@H]12	0.0042	-0.934	-0.222	0.597	-0.567	0.861	-0.131 (inactive)	0.541	-1	0.495 (inactive)
C[C@@H]1CC[C@H]2C(=O)O[C@@H](COc3ccc(C(C)(C)C)cc3)CN2[C@@H]1c1ccc(Br)cc1	0.373	1.03	0.843	-2.33	-0.391	-1.05	-0.391 (inactive)	-0.509	0.291	1.99 (inactive)
CCOC(=O)[C@H](CC(C)C)NC(=O)CCC1CC(OC(=O)NCc2ccc3c(c2)OCO3)CC2(CCCC(COC(=O)NCC(c3ccccc3)c3ccccc3)O2)O1 (stereo not given in full)	-0.338	-0.335	-0.312	-3.41	0.592	-0.106	0.604 (inactive)	-0.828	0.0369	0.577 (inactive)
CC(C)CON=C1C[C@@H](O)[C@@H](O)[C@@H]2[C@@H]3C(=O)N(C(C)(C)C)C(=O)[C@@H]3CC[C@H]12	0.539	-0.519	-0.248	0.246	0.0151	-0.772	-0.697 (inactive)	-0.369	-0.465	-0.77 (inactive)
CCOC(=O)[C@H](CC(C)C)NC(=O)CCC1CC(OC(=O)NCc2ccc3c(c2)OCO3)CC2(CCCC(COC(=O)NCC3CCCCC3)O2)O1 (stereo not given in full)	1.2	-0.721	-0.991	-1.2	0.599	0.498	0.368 (inactive)	-0.247	-0.972	1.26 (inactive)
C[C@@H](c1ccccc1)N1C(=O)[C@H]2[C@H]3[C@H](O)[C@H](O)CC(=NOCc4ccccc4)[C@H]3CC[C@H]2C1=O	0.654	-0.602	-0.159	0.503	0.13	0.879	0.925 (inactive)	0.00496	-1.55	-0.428 (inactive)
COC(=O)CC=C[C@H](C)[C@@H](OCc1cccc(Br)c1)[C@@H](C)[C@H](OC)C1CCCCC1	0.836	0.128	1.21	-2.16	-0.474	0.918	0.831 (inactive)	0.00209	-0.324	0.0303 (inactive)
CON=C[C@@H](NS(=O)(=O)c1ccc(C)cc1)[C@H](C)C=CCC(=O)OC	1.19	-0.951	0.244	0.561	0.226	0.271	-0.95 (inactive)	-0.0325	0.0264	-0.262 (inactive)
C[C@H]1CC[C@H]2C(=O)O[C@H](COc3ccc(C(C)(C)C)cc3)CN2[C@@H]1c1ccc(Br)cc1	0.354	0.356	0.573	0.0772	-2.09	-0.568	-0.372 (inactive)	-0.841	1.33	0.636 (inactive)
COC(=O)[C@H](C)NC(=O)CCC1CC(OC(=O)NCc2ccc3c(c2)OCO3)CC2(CCCC(COC(=O)NCc3cccc(C(F)(F)F)c3)O2)O1 (stereo not given in full)	-0.828	-0.0811	-1.55	-2.05	0.442	-1.44	-0.123 (inactive)	0.619	-0.213	0.0249 (inactive)
